Columns and labels:
Conditions in all cases: concentration: 1 μM, replicates: in singlicate; n = 1
JNK1 = tested on: T1, JNK1
T1 construct: gene MAPK8

JNK2 = tested on: T2, JNK2
T2 construct: gene MAPK9

JNK3 = tested on: T3, JNK3
T3 construct: gene MAPK10

KIT-autoinhibited = tested on: KIT-autoinhibited
KIT = tested on: KIT
LATS1 = tested on: LATS1
LATS2 = tested on: LATS2
LCK = tested on: LCK
LIMK1 = tested on: LIMK1
LIMK2 = tested on: LIMK2
LKB1 = tested on: T4, LKB1
T4 construct: gene STK11

LOK = tested on: T5, LOK
T5 construct: gene STK10

LRRK2 = tested on: LRRK2
LTK = tested on: LTK
LYN = tested on: LYN
LZK = tested on: T6, LZK
T6 construct: gene MAP3K13

MAK = tested on: MAK
MAP3K15 = tested on: MAP3K15
MAP3K1 = tested on: MAP3K1
MAP3K2 = tested on: MAP3K2
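Further: KINOMEscan kinase panel screen.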

Compound	%Inh (JNK1) [%]	%Inh (JNK2) [%]	%Inh (JNK3) [%]	%Inh (KIT-autoinhibited) [%]	%Inh (KIT) [%]	%Inh (LATS1) [%]	%Inh (LATS2) [%]	%Inh (LCK) [%]	%Inh (LIMK1) [%]	%Inh (LIMK2) [%]	%Inh (LKB1) [%]	%Inh (LOK) [%]	%Inh (LRRK2) [%]	%Inh (LTK) [%]	%Inh (LYN) [%]	%Inh (LZK) [%]	%Inh (MAK) [%]	%Inh (MAP3K15) [%]	%Inh (MAP3K1) [%]	%Inh (MAP3K2) [%]
FC(F)(F)c1ccc(-c2cc(-c3c[nH]nc3-c3ccccn3)ccn2)cc1 [GW599550]	0	5	0	0	26	0	40	25	7	0	12	0	7	21	0	29	11	0	5	0
O=C(NCCCN1CCCC1=O)c1cnc(NCc2cc(Cl)ccc2Cl)nc1NC1CCNCC1	0	0	0	0	0	0	29	15	0	0	0	4	0	0	1	0	84	0	0	79
Clc1cccc(-c2nc(Nc3ccncc3)c3ccccc3n2)c1 [GW873004]	0	0	0	1	10	14	0	31	54	12	28	59	0	6	0	0	0	0	0	0
Fc1cccc(COc2ccc(Nc3ncnc4cc[nH]c34)cc2Cl)c1	33	17	46	6	24	26	25	25	22	17	0	29	9	18	0	20	9	50	21	11
Oc1ccc2ncnc(Nc3ccc(OCc4ccccc4)cc3)c2c1 [GI262866]	0	0	0	0	48	0	0	2	0	4	0	0	48	82	0	0	13	20	5	0
COC(=O)c1c(-c2ccccc2)c2cc(Cl)ccc2c(=O)n1Cc1ccc(S(C)(=O)=O)cc1	98.8	99.5	99.4	0	56	30	19	13	1	0	0	4	2	0	20	0	5	20	0	0
C[C@H]1CC[C@@H](C(=O)Nc2ccccc2)CN1c1cc(-c2ccc3c(N)n[nH]c3c2)nc(N)n1 [GSK2283293]	5	25	1	16	1	0	9	5	0	0	15	0	0	0	0	0	12	0	0	0
Fc1ccc(Nc2nccc(-c3c(-c4ccc(Cl)cc4)nn4ncccc34)n2)cc1F [GW829058]	40	63	56	12	38	11	19	11	0	7	8	28	0	6	24	5	12	24	22	27
Cn1ccc2ncnc(Nc3ccc(Oc4cccc(Cl)c4)c(Cl)c3)c21	8	0	0	0	24	44	0	0	0	6	0	55	5	11	4	0	26	11	29	17
CC(C)(C)c1ccc(-n2cnc3c(N)ncnc32)cc1 [SKF-97263]	21	3	1	1	38	0	18	8	8	0	0	2	22	6	5	0	8	16	8	1
CNc1nccc(-c2c(-c3ccc(F)cc3)ncn2CCCN2CCOCC2)n1 [SB-222516]	12	0	0	4	2	0	0	1	11	95.2	0	0	0	0	0	0	0	0	21	5
CC(C)N1CCC(n2cnc(-c3ccc(F)cc3)c2-c2ccnc(N)n2)CC1 [SB-223132]	23	12	0	0	0	0	0	14	0	9	0	0	28	2	22	0	0	0	0	0
CS(=O)(=O)CCNCc1ccc(-c2ccc3ncnc(Nc4ccc(OCc5ccccc5)c(Cl)c4)c3c2)o1.Cl [GW574783]	18	4	0	0	10	0	11	30	0	1	0	58	22	25	0	26	12	5	15	0
CC(=O)Nc1n[nH]c2ncc(-c3ccccc3)cc12 [SB-548492]	40	17	17	21	67	14	4	30	0	45	25	0	0	5	0	0	51	11	27	16
Fc1cccc(COc2ccc(Nc3ncnc4nn5ccccc5c34)cc2Cl)c1 [GW689066]	11	10	0	0	0	0	0	5	0	0	14	0	31	0	0	16	0	0	0	8
Cc1ccc(O)cc1Nc1cc(C(F)(F)F)nc2ccc(-c3ccncc3)cc12 [GW630823]	0	0	0	0	14	0	0	14	21	15	0	5	0	0	1	0	7	0	0	1
O=C(Nc1n[nH]c2nc(-c3ccco3)c(Br)cc12)c1ccc(CN2CCCC2)cc1.O=C(O)[C@H](O)[C@@H](O)C(=O)O [SB-742352]	0	0	0	0	99.2	0	0	47	26	0	0	14	0	21	50	0	20	0	0	0
Nc1nc(-c2ccc3c(N)n[nH]c3c2)cc(N2CCCCC2)n1 [GSK2228768]	5	11	0	0	5	0	0	3	0	0	0	0	0	0	0	0	17	0	0	0
COc1ccc(-c2oc3ncnc(N)c3c2-c2ccc(OC)cc2)cc1 [SB-589132]	30	10	0	29	49	100	0	54	24	8	28	0	33	0	4	51	11	0	10	0

Reference: PMC5540273 (PLoS ONE, 2017)
